Test results reported in PubChem BioAssay (EPA / NIEHS).
Records with an inconclusive call do not appear. Activity calls are given as the source filed them. The calls were made as follows: active = hit-call score of the fitted dose curve at least 0.9, where 1 is the maximum; inconclusive = response in the unintended direction; inactive = score below 0.9.

Tests used:
[1] = biological target: Androgen receptor (Homo sapiens) (UniProt P10275); test: ATG_AR_TRANS: Attagene TRANS-FACTORIAL HepG2 Assay for human Androgen Receptor (AR) (AID 2282973); details: HepG2 Attagene TRANS-FACTORIAL AR reporter transcription
Sequence of Androgen receptor (Homo sapiens) (P10275 whole entry, looked up, the tested form may be a part): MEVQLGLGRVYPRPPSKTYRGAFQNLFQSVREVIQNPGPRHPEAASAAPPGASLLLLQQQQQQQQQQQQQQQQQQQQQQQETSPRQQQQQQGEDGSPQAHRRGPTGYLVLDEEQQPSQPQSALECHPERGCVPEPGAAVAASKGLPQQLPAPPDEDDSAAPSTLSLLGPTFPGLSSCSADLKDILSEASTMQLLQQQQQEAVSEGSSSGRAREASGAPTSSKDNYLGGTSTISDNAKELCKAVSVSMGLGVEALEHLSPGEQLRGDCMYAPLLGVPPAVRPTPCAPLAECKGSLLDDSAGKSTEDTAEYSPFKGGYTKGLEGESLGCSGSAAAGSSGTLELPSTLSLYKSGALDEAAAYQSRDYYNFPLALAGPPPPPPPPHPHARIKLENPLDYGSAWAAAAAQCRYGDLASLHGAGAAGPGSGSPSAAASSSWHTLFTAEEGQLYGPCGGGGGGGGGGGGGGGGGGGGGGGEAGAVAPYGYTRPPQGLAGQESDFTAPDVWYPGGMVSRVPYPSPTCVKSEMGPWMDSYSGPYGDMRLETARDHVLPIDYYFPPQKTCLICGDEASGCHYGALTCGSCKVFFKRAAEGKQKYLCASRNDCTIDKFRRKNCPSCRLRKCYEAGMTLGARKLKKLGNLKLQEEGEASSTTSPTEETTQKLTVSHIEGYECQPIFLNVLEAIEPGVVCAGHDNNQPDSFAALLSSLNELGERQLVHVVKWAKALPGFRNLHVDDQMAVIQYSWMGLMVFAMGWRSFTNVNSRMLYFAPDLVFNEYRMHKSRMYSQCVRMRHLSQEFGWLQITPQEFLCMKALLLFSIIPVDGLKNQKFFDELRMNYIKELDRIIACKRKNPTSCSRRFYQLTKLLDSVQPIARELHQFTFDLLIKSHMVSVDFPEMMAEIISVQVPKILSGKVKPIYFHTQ
Outline: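 HepG2 cells transiently transfected with AR-Gal4 chimera and GAL4-UAS reporter units; chemical exposure 24 h. Reporter mRNA quantified by RT-PCR with fluorescent labelling and capillary electrophoresis; gain-of-signal fitted against DMSO.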

[2] = biological target: human Ephrin type-A Receptor 2 (EphA2), EPHA2 (gene 1969) (UniProt P29317); test: NVS_ENZ_hEphA2: NovaScreen (NVS) Enzymatic Assay for human Ephrin type-A Receptor 2 (EphA2) (AID 2283155)
Sequence of human Ephrin type-A Receptor 2 (EphA2), EPHA2 (gene 1969) (P29317 whole entry, looked up): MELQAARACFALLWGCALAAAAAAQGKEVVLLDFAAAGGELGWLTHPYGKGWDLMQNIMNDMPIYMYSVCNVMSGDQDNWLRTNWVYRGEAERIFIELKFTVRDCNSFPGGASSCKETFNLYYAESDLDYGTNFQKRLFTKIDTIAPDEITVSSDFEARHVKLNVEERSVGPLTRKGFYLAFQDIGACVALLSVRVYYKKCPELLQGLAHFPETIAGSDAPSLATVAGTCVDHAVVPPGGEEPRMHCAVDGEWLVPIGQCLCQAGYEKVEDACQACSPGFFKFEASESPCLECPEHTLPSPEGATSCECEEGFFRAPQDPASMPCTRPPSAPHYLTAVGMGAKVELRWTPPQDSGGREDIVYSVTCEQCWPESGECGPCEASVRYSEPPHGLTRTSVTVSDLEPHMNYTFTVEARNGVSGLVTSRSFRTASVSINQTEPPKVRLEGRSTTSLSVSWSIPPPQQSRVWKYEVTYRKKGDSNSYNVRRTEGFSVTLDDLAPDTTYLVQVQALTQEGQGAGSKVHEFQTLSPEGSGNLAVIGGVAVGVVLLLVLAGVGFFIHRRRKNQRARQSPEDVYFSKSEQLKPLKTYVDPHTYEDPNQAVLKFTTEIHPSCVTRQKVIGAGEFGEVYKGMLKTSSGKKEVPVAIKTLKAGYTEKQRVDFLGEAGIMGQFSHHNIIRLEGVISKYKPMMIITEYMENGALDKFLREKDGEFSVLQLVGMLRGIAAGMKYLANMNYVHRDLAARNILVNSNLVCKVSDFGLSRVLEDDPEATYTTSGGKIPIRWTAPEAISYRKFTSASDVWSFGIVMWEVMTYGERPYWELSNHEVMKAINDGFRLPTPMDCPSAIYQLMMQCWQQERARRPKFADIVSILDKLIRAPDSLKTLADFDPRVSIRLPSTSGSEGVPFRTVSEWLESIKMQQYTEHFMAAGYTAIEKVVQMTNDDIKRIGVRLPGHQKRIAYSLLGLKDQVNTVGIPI
Outline: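 Enzyme activity of recombinant EphA2 read by fluorescence after mobility-shift separation, 1 h after dosing. Chemicals first tested at 25 uM (duplicate); those passing threshold run as concentration series, top 50 uM, single replicate, relative to DMSO.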

[3] = biological target: human p21 Activated Kinase 4 (PAK4), PAK4 (gene 10298) (UniProt O96013); test: NVS_ENZ_hPAK4: NovaScreen (NVS) Enzymatic Assay for human p21 Activated Kinase 4 (PAK4) (AID 2283189)
Sequence of human p21 Activated Kinase 4 (PAK4), PAK4 (gene 10298) (O96013 whole entry, looked up): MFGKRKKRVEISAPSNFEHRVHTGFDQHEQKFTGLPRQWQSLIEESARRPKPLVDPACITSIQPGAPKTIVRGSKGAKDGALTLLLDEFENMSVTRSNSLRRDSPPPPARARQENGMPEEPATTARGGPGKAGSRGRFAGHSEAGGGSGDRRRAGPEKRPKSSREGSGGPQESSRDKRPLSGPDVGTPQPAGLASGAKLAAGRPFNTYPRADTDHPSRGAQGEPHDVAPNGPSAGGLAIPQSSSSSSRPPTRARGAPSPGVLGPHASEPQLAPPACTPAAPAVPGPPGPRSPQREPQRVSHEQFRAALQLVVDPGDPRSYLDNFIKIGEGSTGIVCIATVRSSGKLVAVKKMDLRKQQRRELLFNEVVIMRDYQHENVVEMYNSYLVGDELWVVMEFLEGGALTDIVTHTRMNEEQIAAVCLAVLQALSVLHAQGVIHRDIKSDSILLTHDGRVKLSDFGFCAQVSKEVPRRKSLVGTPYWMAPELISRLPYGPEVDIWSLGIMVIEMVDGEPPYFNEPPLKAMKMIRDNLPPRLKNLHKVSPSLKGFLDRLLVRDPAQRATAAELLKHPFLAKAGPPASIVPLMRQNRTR
Outline: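 Extracted PAK4 enzyme activity read by fluorescence with mobility-shift separation 1 h after chemical addition. Duplicate single-concentration screen at 25 uM, DMSO as negative control.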

[4] = biological target: human Protein Tyrosine Phosphatase Receptor Type C (PTPRC), PTPRC (gene 5788) (UniProt P08575); test: NVS_ENZ_hPTPRC: NovaScreen (NVS) Enzymatic Assay for human Protein Tyrosine Phosphatase Receptor Type C (PTPRC) (AID 2283212)
Outline: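 Absorbance-based phosphatase activity of human PTPRC protein extracted from yeast was measured 1 h post-dosing. Compounds first tested at 25 uM in duplicate, then those passing threshold in singleton concentration series to 50 uM.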

[5] = biological target: rat Acetylcholinesterase (AChE), Ache (gene 83817) (UniProt P37136); test: NVS_ENZ_rAChE: NovaScreen (NVS) Enzymatic Assay for rat Acetylcholinesterase (AChE) (AID 2283233)
Outline: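 Compounds first screened at 25 uM in duplicate, then those passing threshold tested in concentration series up to 50 uM, against AChE from rat brain membranes. Enzyme activity read by absorbance at 0.33 h; inhibition scored versus DMSO.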

[6] = test system: rat Monoamine Oxidase, MAO-A, Peripheral (MAOAP), gene 29253; test: NVS_ENZ_rMAOAP: NovaScreen (NVS) Enzymatic Assay for rat Monoamine Oxidase, MAO-A, Peripheral (MAOAP) (AID 2283237)
Outline: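 Scintillation counting tracked MAO-A activity in a cell-free rat liver mitochondrial membrane prep, read 1.17 hours after compound addition. Single-point duplicate testing at 25 uM preceded concentration-response follow-up; activity was fitted relative to DMSO.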

[7] = biological target: Voltage-dependent N-type calcium channel subunit alpha-1B (Rattus norvegicus) (UniProt Q02294); test: NVS_IC_rCaChN: NovaScreen (NVS) Ion Channel Assay for rat Calcium Channel, Type N (CaChN) (AID 2283317)
[8] = biological target: Norway rat Vesicular Monoamine Transporter (VMAT2), neurotransmitter transporter, Slc18a2 (gene 25549) (UniProt Q01827); test: NVS_TR_rVMAT2: NovaScreen (NVS) Transporter Assay for Norway rat Vesicular Monoamine Transporter (VMAT2), neurotransmitter transporter (AID 2283376);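 also: actives lower the bound radioligand signal below the DMSO level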
Outline: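 Using rat forebrain membranes, specific radioligand binding to VMAT2 was measured by filtration and scintillation counting after 1 hour. Chemicals screened at 25 uM in duplicate, actives retested in concentration series, DMSO baseline.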

[9] = biological target: PPP2CA (gene 5515) (UniProt P67775); test: NVS_ENZ_hPPP2CA: NovaScreen (NVS) Enzymatic Assay for human Protein Phosphatase 2 Aatalytic subunit Alpha (PPP2CA) (AID 2283199)
Outline: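 Cell-free phosphatase activity: fluorescent substrate turnover by recombinant human enzyme, resolved by mobility shift at 1.33 h. Compounds passing the 25 uM duplicate primary screen were rerun in singleton series with a 50 uM top concentration.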

[10] = test system: rat Monoamine Oxidase, MAO-A, Central (MAOAC), gene 29253; test: NVS_ENZ_rMAOAC: NovaScreen (NVS) Enzymatic Assay for rat Monoamine Oxidase, MAO-A, Central (MAOAC) (AID 2283243);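 also: potency refers to inhibition seen as signal drop below DMSO baseline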
Outline: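 Lysate-based radiometric enzyme assay using rat brain tissue; 1.5 h treatment; 25 uM single-point duplicate screen, concentration-response follow-up; loss of signal versus DMSO.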

[11] = biological target: rat Neurotensin Receptor (NTS), Ntsr1 (gene 366274) (UniProt P20789); test: NVS_GPCR_rNTS: NovaScreen (NVS) G Protein-Coupled Receptor Assay for rat Neurotensin Receptor (NTS) (AID 2283308)
Sequence of rat Neurotensin Receptor (NTS), Ntsr1 (gene 366274) (P20789 whole entry, looked up): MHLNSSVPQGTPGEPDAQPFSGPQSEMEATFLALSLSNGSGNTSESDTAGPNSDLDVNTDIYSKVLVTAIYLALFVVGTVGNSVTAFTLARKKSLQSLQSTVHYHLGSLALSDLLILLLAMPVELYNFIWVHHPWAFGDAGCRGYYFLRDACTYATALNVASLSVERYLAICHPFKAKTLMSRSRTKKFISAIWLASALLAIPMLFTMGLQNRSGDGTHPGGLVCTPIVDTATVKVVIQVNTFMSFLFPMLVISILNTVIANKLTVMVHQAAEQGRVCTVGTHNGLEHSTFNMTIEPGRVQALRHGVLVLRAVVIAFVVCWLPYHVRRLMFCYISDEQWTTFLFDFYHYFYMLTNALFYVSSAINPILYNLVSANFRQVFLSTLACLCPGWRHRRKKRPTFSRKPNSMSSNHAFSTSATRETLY
Outline: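 Single-point duplicates at 25 uM, then concentration series to 50 uM max for hits, measured radioligand displacement on rat forebrain membrane preparations. Bound label counted by filtration scintillation at 1 h; signal loss relative to DMSO fitted.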

[12] = biological target: bovine Gamma-Aminobutyric Acid Type A Receptor BDZ, alpha 1 site (GABARa1), GABRA1 (gene 780973) (UniProt P08219); test: NVS_LGIC_bGABARa1: NovaScreen (NVS) Ligand-Gated Ion Channel Assay for bovine Gamma-Aminobutyric Acid Type A Receptor BDZ, alpha 1 site (GABARa1) (AID 2283321)
Outline: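 Bovine cortex membrane preparation, benzodiazepine site on GABA-A alpha1; specific radioligand displacement read after 0.75 h by filtration and scintillation. Screen at 25 uM, then singleton titrations up to 50 uM; DMSO baseline.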

[13] = biological target: human Fibroblast Growth Factor Receptor 1 (FGFR1), FGFR1 (gene 2260) (UniProt P11362); test: NVS_ENZ_hFGFR1: NovaScreen (NVS) Enzymatic Assay for human Fibroblast Growth Factor Receptor 1 (FGFR1) (AID 2283159);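 also: hits lower the signal so potencies describe inhibitors of the kinase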
Outline: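 Cell-free recombinant kinase with fluorescent substrate, product separated by electrophoretic mobility shift; read 1 hour after dosing, loss of signal relative to DMSO. Initial screen in duplicate at 25 uM, actives followed in concentration series.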

[14] = biological target: human Tyrosine Protein Kinase Receptor Tie-2 (Tie2), TEK (gene 7010) (UniProt Q02763); test: NVS_ENZ_hTie2: NovaScreen (NVS) Enzymatic Assay for human Tyrosine Protein Kinase Receptor Tie-2 (Tie2) (AID 2283225)
Sequence of human Tyrosine Protein Kinase Receptor Tie-2 (Tie2), TEK (gene 7010) (Q02763 whole entry, looked up): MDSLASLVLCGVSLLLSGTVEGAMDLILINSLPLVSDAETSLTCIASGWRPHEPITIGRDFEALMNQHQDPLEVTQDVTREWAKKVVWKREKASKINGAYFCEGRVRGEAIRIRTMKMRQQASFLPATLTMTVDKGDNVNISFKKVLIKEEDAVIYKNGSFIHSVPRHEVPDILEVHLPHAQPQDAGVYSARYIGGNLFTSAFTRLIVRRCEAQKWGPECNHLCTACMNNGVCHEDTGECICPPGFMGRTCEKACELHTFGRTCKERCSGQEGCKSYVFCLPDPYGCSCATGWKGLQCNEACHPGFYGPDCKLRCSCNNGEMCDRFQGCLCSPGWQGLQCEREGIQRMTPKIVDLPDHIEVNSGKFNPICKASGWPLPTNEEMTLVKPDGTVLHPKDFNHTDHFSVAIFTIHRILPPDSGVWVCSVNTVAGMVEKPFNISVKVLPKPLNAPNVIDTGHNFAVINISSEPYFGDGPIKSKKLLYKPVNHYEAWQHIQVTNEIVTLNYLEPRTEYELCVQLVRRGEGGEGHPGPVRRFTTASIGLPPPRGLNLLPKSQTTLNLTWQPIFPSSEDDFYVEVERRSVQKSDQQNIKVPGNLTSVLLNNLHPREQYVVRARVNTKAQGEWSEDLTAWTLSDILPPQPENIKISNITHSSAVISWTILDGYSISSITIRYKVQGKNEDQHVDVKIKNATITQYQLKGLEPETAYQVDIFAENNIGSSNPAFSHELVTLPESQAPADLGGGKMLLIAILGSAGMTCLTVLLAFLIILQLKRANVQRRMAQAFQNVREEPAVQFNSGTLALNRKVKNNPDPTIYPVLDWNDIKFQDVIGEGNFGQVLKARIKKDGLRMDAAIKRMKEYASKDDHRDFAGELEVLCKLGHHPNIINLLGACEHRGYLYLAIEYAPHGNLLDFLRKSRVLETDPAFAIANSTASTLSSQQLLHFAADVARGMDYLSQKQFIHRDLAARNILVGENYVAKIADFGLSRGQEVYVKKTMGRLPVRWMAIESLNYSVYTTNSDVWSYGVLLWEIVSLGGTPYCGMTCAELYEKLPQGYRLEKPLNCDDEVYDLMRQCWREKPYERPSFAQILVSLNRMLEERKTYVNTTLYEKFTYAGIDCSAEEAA
Outline: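 Substrate and product were separated by mobility shift and detected by fluorescence after a 1-hour reaction with recombinant Tie2. Chemicals passing a 25 uM single-point screen were titrated to a maximum of 50 uM. Results were normalized to DMSO baseline.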

[15] = biological target: human Phosphatase and Tensin Homolog (PTEN), PTEN (gene 5728) (UniProt P60484); test: NVS_ENZ_hPTEN: NovaScreen (NVS) Enzymatic Assay for human Phosphatase and Tensin Homolog (PTEN) (AID 2283203)
Sequence of human Phosphatase and Tensin Homolog (PTEN), PTEN (gene 5728) (P60484 whole entry, looked up): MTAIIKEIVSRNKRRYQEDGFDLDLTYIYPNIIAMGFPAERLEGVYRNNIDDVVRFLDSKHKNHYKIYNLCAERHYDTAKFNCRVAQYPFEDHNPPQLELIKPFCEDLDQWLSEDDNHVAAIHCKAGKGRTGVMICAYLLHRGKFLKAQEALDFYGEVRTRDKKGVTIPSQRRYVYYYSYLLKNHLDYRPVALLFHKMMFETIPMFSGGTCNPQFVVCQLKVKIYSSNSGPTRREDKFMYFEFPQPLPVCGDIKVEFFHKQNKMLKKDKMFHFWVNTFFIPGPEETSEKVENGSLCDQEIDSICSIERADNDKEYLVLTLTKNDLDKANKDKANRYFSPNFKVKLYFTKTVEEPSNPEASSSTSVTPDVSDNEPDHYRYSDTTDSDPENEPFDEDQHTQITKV
Outline: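 Loss of fluorescent product signal after mobility-shift separation reports PTEN activity, recombinant human enzyme, 1 h after compound addition. Single 25 uM duplicate screen, then concentration-response on actives; DMSO baseline.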

[16] = biological target: human Acetylcholinesterase (AChE), ACHE (gene 43) (UniProt P22303); test: NVS_ENZ_hAChE: NovaScreen (NVS) Enzymatic Assay for human Acetylcholinesterase (AChE) (AID 2283129)
Outline: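 Actives from a duplicate single-point screen (25 uM) were followed up in concentration series. Enzyme activity read by absorbance (colorimetric) 0.33 hour after dosing, cell-free, normalized to DMSO, with loss of signal scored.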

[17] = biological target: rat Monoamine Oxidase, MAO-B, Central (MAOBC), Maob (gene 25750) (UniProt P19643); test: NVS_ENZ_rMAOBC: NovaScreen (NVS) Enzymatic Assay for rat Monoamine Oxidase, MAO-B, Central (MAOBC) (AID 2283238)
Sequence of rat Monoamine Oxidase, MAO-B, Central (MAOBC), Maob (gene 25750) (P19643 whole entry, looked up): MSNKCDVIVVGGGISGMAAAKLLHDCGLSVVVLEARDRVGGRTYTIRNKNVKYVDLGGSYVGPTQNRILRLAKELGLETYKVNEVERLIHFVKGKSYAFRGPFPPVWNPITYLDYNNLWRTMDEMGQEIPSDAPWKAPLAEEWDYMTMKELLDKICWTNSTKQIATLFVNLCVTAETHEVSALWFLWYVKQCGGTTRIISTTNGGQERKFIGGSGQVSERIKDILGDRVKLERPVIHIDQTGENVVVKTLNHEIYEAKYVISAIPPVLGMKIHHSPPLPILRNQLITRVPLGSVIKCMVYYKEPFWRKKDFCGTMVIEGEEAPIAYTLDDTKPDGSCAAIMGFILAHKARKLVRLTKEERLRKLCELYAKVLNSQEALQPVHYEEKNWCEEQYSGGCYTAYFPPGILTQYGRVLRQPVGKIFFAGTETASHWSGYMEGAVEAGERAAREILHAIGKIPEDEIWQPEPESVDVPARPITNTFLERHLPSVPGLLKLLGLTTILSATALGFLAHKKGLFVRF
Outline: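 Actives from a duplicate 25 uM screen went on to singleton concentration-response with a 50 uM maximum. Enzyme source was rat brain tissue MAO-B, assayed cell-free. Radiolabelled product was counted by scintillation 1.17 h post-dose, with signal loss relative to DMSO.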

[18] = biological target: rat Monoamine Oxidase, MAO-B, Peripheral (MAOBP), Maob (gene 25750) (UniProt P19643); test: NVS_ENZ_rMAOBP: NovaScreen (NVS) Enzymatic Assay for rat Monoamine Oxidase, MAO-B, Peripheral (MAOBP) (AID 2283242)
Sequence of rat Monoamine Oxidase, MAO-B, Peripheral (MAOBP), Maob (gene 25750) (P19643 whole entry, looked up): as above

Measured: AC50

O=Cc1ccccc1C=O
inactive: [1] | [2] | [3] | [5] | [6] | [7] | [8]
active: [4] 17.7 µM

c1ccc2[nH]c(-c3cscn3)nc2c1
inactive: [1] | [2] | [9] | [6] | [10] | [11] | [12]

CCCCCCCCCCCCCC[P+](CCCC)(CCCC)CCCC
active: [2] 9.76 µM | [13] 5.1 µM | [3] 14.5 µM | [14] 15.3 µM
inactive: [1]

COc1ccccc1C=O
inactive: [1] | [15]

C[C@]12CC[C@@H]3c4ccc(O)cc4C[C@@H](CCCCCCCCCS(=O)CCCC(F)(F)C(F)(F)F)[C@H]3[C@@H]1CC[C@@H]2O (stereo partly specified)
inactive: [1] | [16] | [14]

COCCC(=O)OC
inactive: [1] | [10]

C=C1CC[C@H]2O[C@]2(C)CC[C@@H]2[C@@H]1CC2(C)C
inactive: [1] | [15]

OCCCc1cccnc1
inactive: [1] | [15]

Oc1ccc2ccccc2c1
inactive: [1]
active: [6] 12.9 µM | [17] 14.4 µM | [18] 13.3 µM | [10] 10.2 µM
